Laboratory results: PubChem BioAssay (NCATS)
Results filed as inconclusive are left out. Active and inactive are the calls of the source. Calls come from the whole dose curve; as a rule, active = well fitted curve in the direction sought with a large enough effect; inconclusive = small, poorly fitted or top-dose-only effect, or another doubt; inactive = no such curve, though single readings can be large; an effect the other way counts as inactive or inconclusive.

Key:
CRL-7250 = normal cell line; assay: Cytotoxic Profiling of Annotated Libraries Using Quantitative High-Throughput Screening (AID 1296008); settings: Five cell lines viability, CellTiter-Glo ATP luminescence, 48-72 h; max response: active compounds read low; note: nearly all actives have a fitted effect of over 60% in size; for max response: % is set by controls: 0 for no effect and ±100 for the full control effect
Summary of the method: (§1)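 Cytotoxicity was measured as CellTiter-Glo ATP luminescence, read after 10 min at room temperature. Compound treatment of the cells lasted 48 or 72 hr at 37 degrees Celsius in a qHTS format.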

HEK293 = assay: as above; settings: Five cell lines viability, CellTiter-Glo ATP luminescence, 48-72 h; max response: active compounds read low
Summary of the method: as §1

HaCat [1] = assay: as above; settings: Five cell lines viability, CellTiter-Glo ATP luminescence, 48-72 h; max response: active compounds read low
Summary of the method: as §1

KB-3-1 = assay: as above; settings: Five cell lines viability, CellTiter-Glo ATP luminescence, 48-72 h; max response: active compounds read low
Summary of the method: as §1

NIH3T3 [2] = assay: as above; settings: Five cell lines viability, CellTiter-Glo ATP luminescence, 48-72 h; max response: active compounds read low
Summary of the method: as §1

HACAT [3] = assay: qHTS assay to identify novel small-molecules to repurpose for Merkel cell carcinoma treatment (AID 1296009); settings: MCC and control cell lines, CellTiter-Glo viability, 72 h; at 44.8 µM (top of the series) unless noted; note: nearly all actives have a fitted effect of over 60% in size
Summary of the method: (§2)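 Cell viability measured by CellTiter-Glo following 72 hr compound treatment at 37 degree celsius, with NPC and MIPE libraries tested in 8- and 11-point concentration series.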

HEK293T = assay: as above; settings: MCC and control cell lines, CellTiter-Glo viability, 72 h; series mostly up to 44.8 µM
Summary of the method: as §2

C33A = assay: Primary qHTS to identify gynecologic anti-cancer compounds using libraries of approved drugs and bioactive compounds (AID 1345084); settings: Gynecologic cancer cell panel viability, ATPlite luminescence, 48 h; series mostly up to 57.5 µM; note: % is set by controls: 0 for no effect and ±100 for the full control effect; nearly all actives have a fitted effect of over 55% in size
Summary of the method: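 Cells, 1,000 per well, were allowed to settle for 16 h at 37 C before compound addition. Five concentrations were tested for 48 h, and viability was read by ATPlite luminescence after 15 min at room temperature.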

NIH3T3 [4] = assay: qHTS assay to identify novel small-molecules to repurpose for Merkel cell carcinoma treatment (AID 1296009); settings: MCC and control cell lines, CellTiter-Glo viability, 72 h; at 44.8 µM (top of the series) unless noted; note: nearly all actives have a fitted effect of over 60% in size
Summary of the method: as §2

CC1(C)CC[C@]2(C(=O)O[C@@H]3O[C@H](CO)[C@@H](O)[C@H](O)[C@H]3O)CC[C@]3(C)C(=CCC4[C@@]5(C)C[C@@H](O)[C@H](O)[C@@](C)(CO)C5CC[C@]43C)C2C1 (some centres undefined)
inactive: max response (CRL-7250) 1.73% | outcome (HEK293) | outcome (HaCat [1]) | outcome (KB-3-1) | max response (NIH3T3 [2]) -1.65% | outcome (HACAT [3]) inactive [at 17.4 µM] | Potency (HEK293T) | Potency (C33A)

FC(F)(F)c1cc(C(F)(F)F)c2ccc3nc(-c4nnco4)cn3c2n1
inactive: outcome (CRL-7250) | outcome (HEK293) | outcome (HaCat [1]) | max response (KB-3-1) -10% | outcome (NIH3T3 [2]) | outcome (HACAT [3]) | Potency (HEK293T) | outcome (NIH3T3 [4]) | Potency (C33A)

CO[C@@H](Cc1ccc(OCCc2nc(-c3ccccc3)oc2C)c2ccsc12)C(=O)O
inactive: outcome (CRL-7250) | outcome (HEK293) | outcome (HaCat [1]) | max response (KB-3-1) -3.49% | outcome (NIH3T3 [2]) | outcome (HACAT [3]) | Potency (HEK293T) | outcome (NIH3T3 [4]) | Potency (C33A)

COc1cc(/C=C/C(=O)OC2CC(C)=C(C(=O)O)/C2=C/CO[C@@H]2O[C@H](CO)[C@@H](O)[C@H](O)[C@H]2O)ccc1O (some centres undefined)
inactive: max response (CRL-7250) 4.12% | outcome (HEK293) | outcome (HaCat [1]) | outcome (KB-3-1) | outcome (NIH3T3 [2]) | outcome (HACAT [3]) inactive [at 17.4 µM] | Potency (HEK293T) | outcome (NIH3T3 [4]) inactive [at 17.4 µM] | Potency (C33A)

CC(C)=CC/C=C(/C)[C@H]1CC[C@]2(C)[C@@H]1[C@H](O)CC1[C@@]3(C)CC[C@H](O)C(C)(C)[C@@H]3[C@@H](O[C@@H]3O[C@H](CO)[C@@H](O)[C@H](O)[C@H]3O[C@@H]3O[C@@H](C)[C@H](O)[C@@H](O)[C@H]3O)C[C@]12C (some centres undefined)
inactive: max response (CRL-7250) -7.49% | outcome (HEK293) | outcome (HaCat [1]) | max response (KB-3-1) 7.96% | outcome (NIH3T3 [2]) | outcome (HACAT [3]) inactive [at 17.4 µM] | Potency (HEK293T) | outcome (NIH3T3 [4]) inactive [at 17.4 µM] | Potency (C33A)

CC(CCC1(O)OC2CC3C4CCC5CC(O[C@@H]6O[C@H](CO)[C@@H](O)[C@H](O)[C@H]6O[C@@H]6OC[C@@H](O)[C@H](O)[C@H]6O)C(O)CC5(C)C4CCC3(C)C2C1C)CO[C@@H]1O[C@H](CO)[C@@H](O)[C@H](O)[C@H]1O (some centres undefined)
inactive: max response (CRL-7250) -0.157% | outcome (HEK293) | outcome (HaCat [1]) | outcome (KB-3-1) | outcome (NIH3T3 [2]) | outcome (HACAT [3]) inactive [at 9.27 µM] | outcome (HEK293T) inactive [at 9.27 µM] | outcome (NIH3T3 [4]) inactive [at 9.27 µM] | activity change, negative = cytotoxicity (C33A) 4.8% [at 11.6 µM]

NCc1c[nH]c(=S)n1C1CCc2c(F)cc(F)cc2C1 (centres undefined)
inactive: max response (CRL-7250) -1.6% | outcome (HEK293) | outcome (HaCat [1]) | max response (KB-3-1) -6.7% | outcome (NIH3T3 [2]) | outcome (HACAT [3]) | Potency (HEK293T) | outcome (NIH3T3 [4]) | Potency (C33A)

O=C(NCC(=O)N1CC[C@H](NC2CCC(O)(c3ccc(-c4ncccn4)cn3)CC2)C1)c1cccc(C(F)(F)F)c1 (some centres undefined)
inactive: max response (CRL-7250) -2.44% | outcome (HEK293) | outcome (HaCat [1]) | outcome (KB-3-1) | max response (NIH3T3 [2]) 3.11% | outcome (HACAT [3]) | Potency (HEK293T) | Potency (C33A)

CC1(C)OC(=O)C(OCC2CC2)=C1c1ccc(S(C)(=O)=O)cc1
inactive: outcome (CRL-7250) | outcome (HEK293) | outcome (HaCat [1]) | outcome (KB-3-1) | outcome (NIH3T3 [2]) | outcome (HACAT [3]) | Potency (HEK293T) | Potency (C33A)

COc1ccc([C@H]2Cc3cccc(O)c3C(=O)O2)cc1
inactive: max response (CRL-7250) -7.43% | outcome (HEK293) | outcome (HaCat [1]) | max response (KB-3-1) 9.62% | outcome (NIH3T3 [2]) | outcome (HACAT [3]) | Potency (HEK293T) | outcome (NIH3T3 [4]) | Potency (C33A)

CC(=O)O[C@H]1[C@H](C)[C@@H](O)[C@H]2[C@@H]1C=C(C(=O)O)[C@H]1C[C@@H]3[C@H]([C@H]21)[C@H]1C(=O)O[C@@H]2CC[C@@]3(C)O[C@]1(O)[C@@H]2C
inactive: max response (CRL-7250) -0.589% | outcome (HEK293) | outcome (HaCat [1]) | max response (KB-3-1) 7.8% | outcome (NIH3T3 [2]) | outcome (HACAT [3]) inactive [at 17.4 µM] | Potency (HEK293T) | outcome (NIH3T3 [4]) inactive [at 17.4 µM] | Potency (C33A)

CC(C)(O)C1=CCC23COC(C2)C(O)(C(=O)O)CCC13 (centres undefined)
inactive: outcome (CRL-7250) | outcome (HEK293) | outcome (HaCat [1]) | max response (KB-3-1) 2.8% | outcome (NIH3T3 [2]) | outcome (HACAT [3]) | Potency (HEK293T) | outcome (NIH3T3 [4]) | Potency (C33A)

CC(=O)OCC(=O)O[C@@H]1[C@H]2[C@@H](OC(=O)c3ccccc3)[C@@H](C)C[C@]2(O)[C@H](OC(C)=O)C2(C)[C@H]3CC(C)(C)C(=O)[C@@H]3CC1(OC(C)=O)[C@@H]2OC(C)=O (some centres undefined)
inactive: max response (CRL-7250) -0.187% | outcome (HEK293) | outcome (HaCat [1]) | max response (KB-3-1) 9.67% | outcome (NIH3T3 [2]) | outcome (HACAT [3]) inactive [at 17.4 µM] | Potency (HEK293T) | outcome (NIH3T3 [4]) inactive [at 17.4 µM] | Potency (C33A)
